Screening data deposited in PubChem by National Center for Advancing Translational Sciences (NCATS).
Pol kappa inh-1 = qHTS for Inhibitors of Polymerase Kappa. purified Pol kappa, fluorescent DNA synthesis assay, 10 min. Potency, µM (series often up to 107 µM), for inactives: at the highest dose activity, negative = inhibition, usual class: inhibitors. 400,000 tested, 0.53% active. AID 588579, 2011; further: potency means the concentration at half of the fitted maximal effect; on the % scale 0 is the no-effect control and ±100 the full control effect
Target sequence (Q9UBT6 whole entry, looked up): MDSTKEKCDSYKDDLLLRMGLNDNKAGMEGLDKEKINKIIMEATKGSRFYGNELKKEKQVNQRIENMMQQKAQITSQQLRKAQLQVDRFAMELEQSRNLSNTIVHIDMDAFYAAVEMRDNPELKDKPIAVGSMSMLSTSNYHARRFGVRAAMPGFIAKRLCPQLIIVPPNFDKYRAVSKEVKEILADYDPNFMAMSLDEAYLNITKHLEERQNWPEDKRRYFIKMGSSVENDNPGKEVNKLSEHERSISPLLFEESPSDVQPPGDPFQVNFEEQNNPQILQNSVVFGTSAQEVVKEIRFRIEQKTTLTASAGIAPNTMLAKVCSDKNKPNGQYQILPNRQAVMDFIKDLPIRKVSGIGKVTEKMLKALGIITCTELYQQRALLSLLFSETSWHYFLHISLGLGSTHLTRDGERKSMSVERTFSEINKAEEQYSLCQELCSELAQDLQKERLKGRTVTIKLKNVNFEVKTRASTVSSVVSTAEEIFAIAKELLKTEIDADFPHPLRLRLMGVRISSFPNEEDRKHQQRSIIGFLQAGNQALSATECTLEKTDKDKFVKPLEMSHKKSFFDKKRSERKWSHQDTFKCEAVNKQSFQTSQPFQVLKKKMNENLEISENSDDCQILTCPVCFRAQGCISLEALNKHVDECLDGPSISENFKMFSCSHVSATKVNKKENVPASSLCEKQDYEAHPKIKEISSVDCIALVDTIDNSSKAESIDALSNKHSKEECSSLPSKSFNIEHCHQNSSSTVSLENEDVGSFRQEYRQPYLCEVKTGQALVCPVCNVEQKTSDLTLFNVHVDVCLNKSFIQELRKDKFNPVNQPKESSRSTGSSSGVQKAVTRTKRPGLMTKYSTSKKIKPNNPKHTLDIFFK
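Inhibition of 10 nM Pol kappa is measured by a fluorescent read-out at 0 and 10 min following addition of 50 nM substrate (final), with a 15-min room-temperature compound preincubation.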
WRN helicase inh = qHTS for Inhibitors of WRN Helicase; WRN helicase unwinding, fluorescent forked duplex, kinetic; Potency, µM (top dose mostly 114 µM), for the others: at the top dose activity change, negative = inhibition, hits mostly inhibitors; 360,000 tested, 0.46% active; further: potency means the concentration at half of the fitted maximal effect; on the % scale 0 is the no-effect control and ±100 the full control effect; nearly all actives have a fitted effect of over 55% in size
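Kinetic fluorescence helicase assay: unwinding of a quenched forked DNA duplex (100 nM final) with 2 mM ATP final raises red fluorescence (525/598 nm). Compounds sat 15 min at room temperature with 20 nM WRN beforehand.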
POLI inh = qHTS for Inhibitors of Polymerase Iota. 390,000 tested, 1% active. Pol iota fluorescent replication assay, 10 min. AID 588590, 2011. DNA polymerase iota (Homo sapiens), Q9UNA4. Potency, µM (doses to about 115 µM), for the others: top-dose activity, negative = inhibition, usual class: inhibitors; further: potency means the concentration at half of the fitted maximal effect
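Fluorescent replication assay read twice, at 0 min and 10 min after adding 50 nM (final) substrate. Enzyme (10 nM) and compounds were first incubated 15 min at room temperature; enzyme-free buffer wells were negative controls.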
Pol eta inh-1 = qHTS for Inhibitors of Polymerase Eta; recombinant Pol eta, fluorescent DNA replication assay; Potency, µM (doses to about 114 µM), inactives show at the top dose activity change, negative = inhibition, most hits filed as inhibitors; 390,000 tested, 1.2% active; further: potency means the concentration at half of the fitted maximal effect; on the % scale 0 is the no-effect control and ±100 the full control effect
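Pol eta (10 nM) was preincubated with compounds for 15 min at room temperature, after which fluorescent replication substrate (50 nM final) was added to start the reaction. Fluorescence was read kinetically at 0 and 10 min.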
POLB inh = qHTS Assay for Inhibitors of DNA Polymerase Beta; P06746; Pol beta primer extension/strand displacement, fluorescence kinetic; Potency, µM (top dose mostly 114 µM), for inactives: at the highest dose activity change, negative = inhibition, actives largely listed as inhibitors; 340,000 tested, 1.3% active; AID 485314, 2010; further: potency means the concentration at half of the fitted maximal effect; on the % scale 0 is the no-effect control and ±100 the full control effect
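Preincubation: enzyme (10 nM) with compound, 15 min, RT. Reaction: substrate added to 50 nM final. Reads: 0 and 10 min. Analysis: normalized, Hill fit.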
PI5P4K alpha inh = qHTS for Inhibitors of phosphatidylinositol 5-phosphate 4-kinase (PI5P4K) | PI5P4Kalpha enzyme, ADP-Glo luminescence, 60 min; stronger effect = lower value | max response, % | 330,000 tested, 1.2% active; active means max response of -50% or lower; inconclusive means between -30% and -50%; inactive means -30% or higher; further: value at the top dose of about 77 µM; on the % scale 0 is the no-effect control and ±100 the full control effect
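Compounds were pin-transferred onto PI5P4Kalpha and substrate in HEPES pH 7.4 buffer with EGTA, CHAPS and 5% DMSO. ATP (5 microM final) started the reaction, which ran 60 minutes at room temperature before ADP-Glo detection.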
Pol iota confirm = qHTS for Inhibitors of Polymerase Iota: Confirmatory Assay for Cherry-picked Compounds; Pol iota primer extension, TAMRA/BHQ fluorescence; Potency, µM, usual class: inhibitors; AID 720496, 2013; shares compounds with Pol kappa inh-1; 1,500 tested, 77% active; further: potency means the concentration at half of the fitted maximal effect
GALK inh confirm = Confirmation Assay for Inhibitors of Human Galactokinase (GALK) | shares compounds with Pol eta inh-1 | purified GALK, Kinase-Glo ATP depletion luminescence | Potency, µM (series often up to 115 µM), inactives show top-dose activity, negative = inhibition, hits mostly inhibitors | 150 tested, 70% active | AID 2015, 2009
Redox cycling = Confirmatory Assay for Inhibitors of Human Galactokinase (GALK): Phenol-HRP redox assay counterscreen | shares compounds with Pol eta inh-1 | Phenol red-HRP H2O2 redox cycling, absorbance 600 nm | Potency, µM (series often up to 115 µM), without a hit: at the top dose activity change, negative = H2O2 signal, actives largely listed as inhibitors | 150 tested, 40% active
HEK293 viability = Secondary Assay for Inhibitors of Human Galactokinase (GALK): HEK-293 Cell Viability Assay. shares compounds with Pol eta inh-1. HEK-293 viability, ATP luminescence (CellTiter-Glo), 24/48 h. Potency, µM (doses to about 46.1 µM), without a hit: top-dose activity change, negative = cytotoxicity, most hits filed as inhibitors. 170 tested, 10% active. AID 2547, 2010; further: potency means the concentration at half of the fitted maximal effect; on the % scale 0 is the no-effect control and ±100 the full control effect
Pol kappa inh-2 = qHTS for Inhibitors of Polymerase Kappa: Confirmatory Assay for Cherry-picked Compounds. purified Pol-kappa, fluorescent strand-displacement substrate. Potency, µM, actives largely listed as inhibitors. 920 tested, 76% active. shares compounds with Pol eta inh-1; further: potency means the concentration at half of the fitted maximal effect
Pol eta inh-2 = qHTS for Inhibitors of Polymerase Eta: Confirmatory Assay for Cherry-picked Compounds. shares compounds with Pol eta inh-1. Pol eta primer extension, TAMRA/BHQ fluorescence, 10 min. Potency, µM, usual class: inhibitors. 2,600 tested, 64% active. AID 720502, 2013; further: potency means the concentration at half of the fitted maximal effect
Starred values were filed as active, the others as inactive; [ ] = remark or other dose. Hits are enriched below; roughly 2.8% of the tested compounds scored in any of these assays. Unless noted, the call rests on the fitted dose curve; in most records, active means well fitted curve in the direction sought with a large enough effect; inconclusive means small, poorly fitted or top-dose-only effect, or another doubt; inactive means no such curve, though single readings can be large; an effect the other way counts as inactive or inconclusive.

COc1ccc2nc3cc(Cl)ccc3c(C#N)c2c1 was read as Pol kappa inh-1 -17%, WRN helicase inh -2%, POLI inh 67%, Pol eta inh-1 -10%, POLB inh -16% and PI5P4K alpha inh 4.
For COc1ccc(N2Cc3cccc(C(=O)Nc4ccc(C)cc4)c3C2=O)cc1 the results were Pol kappa inh-1 inconclusive, POLI inh 79µM*, POLB inh 13µM*, Pol iota confirm inconclusive, Pol kappa inh-2 38* and Pol eta inh-2 inconclusive.
`C/C=C/C=C\C(=O)Nc1cccc(C2=NOC3(C2)C[C@@H](C(N)=O)N(C(=O)/C(C)=C/C)C3)c1` (stereo partly drawn) gave Pol kappa inh-1 50µM*, WRN helicase inh inconclusive, POLI inh 16µM*, Pol eta inh-1 18µM*, POLB inh -1%, PI5P4K alpha inh -11, Pol iota confirm 11* and Pol eta inh-2 17*.
For O=C(CSc1ccsc1[N+](=O)[O-])NCc1ccco1 the results were Pol kappa inh-1 79µM*, WRN helicase inh -11%[11.6 µM], POLI inh inconclusive, Pol eta inh-1 22µM*, POLB inh inconclusive, PI5P4K alpha inh -71*, Pol iota confirm 67*, Pol kappa inh-2 42* and Pol eta inh-2 30*.
O=C(/C=C/c1ccc(O)c(O)c1)NC(=O)c1ccccc1O was read as Pol kappa inh-1 32µM*, WRN helicase inh 56µM*, POLI inh inconclusive, Pol eta inh-1 7.9µM*, POLB inh 10µM*, PI5P4K alpha inh inconclusive, Pol iota confirm inconclusive and Pol eta inh-2 60*.
Screening O=C1/C(=C\c2cccc(O)c2O)SC(=S)N1Cc1ccccc1 returned Pol kappa inh-1 -7%, WRN helicase inh -23%, POLI inh inconclusive, Pol eta inh-1 inconclusive, POLB inh -20% and PI5P4K alpha inh -27.
`O=C1CCC2=C1C1(CCCC1)N=C(Nc1nc3ccccc3o1)N2` gave HEK293 viability -17%.
Screening COc1ccc(NC(=O)Cn2cnc3c(nc4n3CCCCC4)c2=O)c(OC)c1 returned Pol kappa inh-1 -25%, POLI inh -16%, Pol eta inh-1 -6% and POLB inh 2%.
O=c1[nH]nc(-c2ccccc2)cc1-c1ccccc1 was read as Pol kappa inh-1 -13%, WRN helicase inh -4%, POLI inh 35%, Pol eta inh-1 -13% and PI5P4K alpha inh -20.
COc1cc(/C=N/N2C(=O)CSC2=S)cc(Br)c1O was read as Pol kappa inh-1 40µM*, WRN helicase inh 50µM*, POLI inh inconclusive, Pol eta inh-1 25µM*, POLB inh 35µM*, PI5P4K alpha inh -75*, Pol iota confirm inconclusive, Pol kappa inh-2 38* and Pol eta inh-2 67*.
`NC(=S)NN=Cc1ccc(-c2ccc(S(=O)(=O)Nc3ncccn3)cc2)o1` gave Pol kappa inh-1 20µM*, WRN helicase inh 25µM*, POLI inh inconclusive, Pol eta inh-1 3.2µM*, PI5P4K alpha inh -55*, Pol iota confirm inconclusive, Pol kappa inh-2 inconclusive and Pol eta inh-2 9.5*.
Screening Cc1ccc(C(=O)Nc2ccccc2C(=O)N2CC(C)OC(C)C2)cc1 (stereo not drawn) returned WRN helicase inh 28%, Pol eta inh-1 -11% and PI5P4K alpha inh 1.
N#CC(C#N)=C1C=C2C=C(N3CCOCC3)CCC2CC1 (stereo not drawn) was read as Pol kappa inh-1 -5%, WRN helicase inh -11%, POLI inh 102%, Pol eta inh-1 -2%, POLB inh 27% and PI5P4K alpha inh 2.
Screening O=C(NN1C(=O)CSC1=S)C(=O)NN1C(=O)CSC1=S returned Pol kappa inh-1 inconclusive, WRN helicase inh 22µM*, POLI inh inconclusive, Pol eta inh-1 28µM*, POLB inh 1.8µM*, PI5P4K alpha inh -67*, Pol iota confirm 34* and Pol eta inh-2 21*.
Screening OCCOc1ccc(CN2CCN(CCCc3ccccc3)C(CCO)C2)cc1 (stereo not drawn) returned Pol kappa inh-1 10%, WRN helicase inh 11%, POLI inh 4%, Pol eta inh-1 -10%, POLB inh 18% and PI5P4K alpha inh -8.
Screening Cc1nnc(NC(=O)CSCc2cc(=O)c3ccccc3[nH]2)s1 returned Pol kappa inh-1 -1%[60.1 µM], POLI inh 79µM*, Pol eta inh-1 50µM*, POLB inh inconclusive, Pol iota confirm 67* and Pol eta inh-2 inconclusive.
